This is one part of the list. The source made the active and inactive calls. Rule as the data show it: active = activation above about 18%; inactive = the rest.

Drawing on PubChem BioAssay AID504913 (The Scripps Research Institute Molecular Screening Center, 2011), this text covers activation for 24 molecules.

This experiment is described as follows: activation of mu-delta opioid heterodimer signal – cell-based, luminescence, counter-screen for HTR5A agonist project (AID 504913). The conditions noted are these: U2OS counter-screen cells, complementation luminescence, 3 h; at 9.3 µM; hits give high values. On the technique in general: Counterscreens check selectivity or assay interference.
As for `COc1ccc2[nH]cc(CCN3C(=O)c4ccc(C(=O)O)cc4C3=O)c2c1`, the activation is 1.66% (inactive). Under `CNc1nnc(-c2ccco2)s1` stands 4.29% (inactive). Under `c1cc(-c2nn[nH]n2)ccc1CN1CCCCC1` stands 0.2% (inactive). As for `O=C(OC12CC3CC(CC(C3)C1)C2)c1ccc(NCc2cc(O)ccc2O)cc1`, the activation was 8.31% (inactive). As to `Cc1ccc(-c2csc(SCC(=O)Nc3cc(C)on3)n2)cc1`, the activation is 0.69% (inactive). For `COc1ccc(C(=O)O/N=C(\N)Cc2ccc(Cl)cc2Cl)cc1OC` the value was 9.9% (inactive); for `CCCN(CCc1ccccc1)C1CCc2c(O)cccc2C1` (centres undefined), 11.3% (inactive).

For `Cc1cccc2sc(N(CCCN(C)C)C(=O)CCS(=O)(=O)c3ccccc3)nc12`, the activation was 0.46% (inactive). Take `COc1cccc(OCC(=O)Nc2ccccc2C(N)=O)c1`: the activation is 0.46% (inactive). For `Cc1ccc(C(=O)N/C(=C/c2ccco2)C(=O)NCCc2c[nH]c3ccccc23)cc1C` the value was 0.35% (inactive); for `O=C(Nc1ccc(C(=O)N2CCOCC2)cc1)Nc1cccc(C(F)(F)F)c1`, 0.41% (inactive); for `CC1(C)C2CCC1(CS(=O)(=O)NCCc1c[nH]c3ccccc13)C(=O)C2` (centres undefined), 0.82% (inactive). For the molecule `COC(=O)c1cc(S(=O)(=O)N2CCN(c3cc(C)ccc3C)CC2)c[nH]1`, the activation was 0.96% (inactive). `COc1cccc(/C=N/NC(=O)c2[nH]nc3c2CCc2ccccc2-3)c1O`: the activation was -4.02% (inactive). For the molecule `CC1CCN(S(=O)(=O)c2nnc(NC(=O)COc3ccccc3F)s2)CC1`, the activation is 3.72% (inactive). Regarding `O=C(c1cccnc1)N(c1cc2sc(=O)oc2c2ccccc12)S(=O)(=O)c1ccccc1`, the activation is 4.54% (inactive). As for `Cc1ccccc1CN1CCN(CC(=O)NCc2ccccn2)C1=O`, the activation is 0.64% (inactive).

For the molecule `CC(=O)c1c(C)[nH]c(C(=O)OCC(=O)Nc2c(C)cccc2C)c1C`, the activation is 1.59% (inactive). For `O=C(CC(O)(C(F)(F)F)C(F)(F)F)Nc1ccc(Cl)c(Cl)c1` the value was -1.36% (inactive); for `COc1ccc(/C=C(\C#N)c2c[nH]c3ccccc23)cc1`, 6.75% (inactive); for `CCCOc1ccc(C(=O)C(CCC(CNCC)C(=O)c2ccc(OCCC)cc2)CNCC)cc1` (centres undefined), -0.5% (inactive). For `Cc1c(C(=O)OCC(=O)N(CCC#N)c2ccccc2)oc2c1ccc1ccccc12` the value was 1.04% (inactive); for `CCOC(=O)c1cnc2sccn2c1=O`, 1.07% (inactive). For the molecule `O=C(CC1Nc2ccccc2NC1=O)Nc1ccccc1` (centres undefined), the activation is 2.23% (inactive).
